System: Vero E6 infected with SARS-CoV-2
Experiment: inhibition of SARS-CoV-2 cytopathic effect; higher = more antiviral protection, active = above 15
Conditions: 48 h

Measured: inhibition of SARS-CoV-2 cytopathic effect

C[C@@H](N[C@H]1CCCC[C@@H]1NC(=O)c1ccc(Cl)cc1)c1cccc2ccccc12 [Calhex-231]
inactive: 1 nM -0.12% | 8.33 nM -0.88% | 100 nM 1.31% | 833.33 nM 5.65% | 10000 nM -1.86%

N=C1CCCN1Cc1[nH]c(=O)[nH]c(=O)c1Cl [tipiracil]
inactive: 1 nM 2.52% | 8.33 nM 2.02% | 100 nM 0.58% | 833.33 nM -1.37% | 10000 nM 2.84%

Clc1ccc2c(N3CCN(CCCN4CCN(c5ccnc6cc(Cl)ccc56)CC4)CC3)ccnc2c1 [piperaquine-phosphate]
inactive: 1 nM -0.04% | 8.33 nM 1.25% | 100 nM -0.14% | 833.33 nM -1.37% | 10000 nM -2.6%

COc1cc2ncn(-c3cc(OCc4ccccc4C(F)(F)F)c(C(N)=O)s3)c2cc1OC
inactive: 1 nM -9.5% | 8.33 nM -5.03% | 100 nM -7.65% | 833.33 nM -5.41% | 10000 nM -1.95%

CC(=O)OCC(=O)[C@@]1(O)CC[C@H]2[C@@H]3CCC4=CC(=O)C=C[C@]4(C)[C@@]3(F)[C@@H](O)C[C@@]21C [isoflupredone-acetate]
inactive: 1 nM 2.83% | 8.33 nM 2.61% | 100 nM 0.09% | 833.33 nM 1.17% | 10000 nM 1.02%

CC(C)(S)C(=O)N[C@@H](CS)C(=O)O [bucillamine]
inactive: 1 nM 0.66% | 8.33 nM 4.25% | 100 nM 5.04% | 833.33 nM 3.9% | 10000 nM -4%

O=C(O)c1c2ccccc2cc2ccccc12 [9-anthracenecarboxylic-acid]
inactive: 1 nM -4.6% | 8.33 nM 2.11% | 100 nM 0.63% | 833.33 nM 1.03% | 10000 nM -2.02%

CC1Sc2c(C(=O)O)c(=O)c3cc(F)c(N4CCNCC4)cc3n21 (stereo not given) [ulifloxacin]
inactive: 1 nM -1.7% | 8.33 nM -1.36% | 100 nM -3.62% | 833.33 nM 1.61% | 10000 nM -0.79%

C[C@@H]1CCC[C@H](C)N1NC(=O)c1ccc(Cl)c(S(N)(=O)=O)c1 [clopamide]
inactive: 1 nM -1.53% | 8.33 nM 2.77% | 100 nM 0.22% | 833.33 nM 5.88% | 10000 nM -2.61%

CCN(CC)C(=O)N[C@H]1C[C@@H]2c3cccc4[nH]cc(c34)C[C@H]2N(C)C1 [terguride]
inactive: 1 nM -0.35% | 8.33 nM -0.23% | 100 nM -0.57% | 833.33 nM -2.15% | 10000 nM -0.04%

CC(=O)NCC(=O)N1[C@@H]2CC[C@H]1c1ccc(Nc3ncc(C(F)(F)F)c(NC4CCC4)n3)cc12
inactive: 1 nM -2.51% | 8.33 nM -1.15% | 100 nM -2.99% | 833.33 nM -4.63% | 10000 nM -15.4%

CCC(N)C(O)c1ccc(O)c(O)c1 (stereo not given) [ethylnorepinephrine]
inactive: 1 nM -0.61% | 8.33 nM 0.7% | 100 nM 0.54% | 833.33 nM -1.28% | 10000 nM -0.69%

CC(C)(C)C(=O)OCC(=O)[C@H]1CC[C@H]2[C@@H]3CCC4=CC(=O)CC[C@]4(C)[C@H]3CC[C@]12C [desoxycorticosterone-pivalate]
inactive: 1 nM -1.6% | 8.33 nM 0.71% | 100 nM -0.4% | 833.33 nM -0.12% | 10000 nM 0.98%

Cc1ncc(CO)c(/C=N/NC(=O)c2ccncc2)c1O [pyridoxal-isonicotinoyl-hydrazone]
inactive: 1 nM 3.14% | 8.33 nM -0.89% | 100 nM -0.41% | 833.33 nM 0.28% | 10000 nM -0.54%

Cc1c(F)cc(C(=O)NC2CC2)cc1-c1c(F)cn2c(C(C)(C)C)nnc2c1F
inactive: 1 nM -1.55% | 8.33 nM -0.6% | 100 nM -3.43% | 833.33 nM 0.89% | 10000 nM -0.19%

CCN1C[C@]2(COC(=O)c3ccccc3N3C(=O)C[C@H](C)C3=O)CC[C@H](OC)[C@@]34[C@@H]5C[C@H]6[C@H](OC)[C@@H]5[C@](O)(C[C@@H]6OC)[C@](O)([C@@H](OC)[C@H]23)[C@@H]14 [methyllycaconitine]
inactive: 1 nM -1.85% | 8.33 nM -0.91% | 100 nM 0.85% | 833.33 nM 0.06% | 10000 nM -1.4%

CCC(CO)(C(=O)OC1CC2CCC(C1)[N+]2(C)C)c1ccccc1 (stereo not given) [troventol]
inactive: 1 nM 1.78% | 8.33 nM 6.67% | 100 nM 0.13% | 833.33 nM -1.03% | 10000 nM 2.53%

Source: the supplement of paper PMC13380429
